Shown are actives, neighbours in structure and some others; about 18% of the full set was active somewhere.
DT40 TDP1 CPT: DT40-hTDP1 cell growth loss with CPT | chicken DT40 Tdp1-/-;hTDP1 cells + 20 nM CPT, ATP luminescence, 48 h | AID 686979 | Potency, µM (top dose mostly 46.2 µM), for inactives: at the top dose activity change, negative = growth inhibition, most hits filed as inhibitors | 12% of 420,000 active; also: nearly all actives have a fitted effect of over 55% in size
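Cell growth measured by CellTiter-Glo luminescence after a minimum 48 h, 37 C compound exposure with 20 nM CPT in Tdp1-knockout DT40 cells stably expressing hTDP1, seeded 400/well; qHTS titration format.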
PLK1 PBD block: PLK1 (human) polo-box domain binding inhibition. P53350. Plk1 PBD binding of FITC phosphopeptide, fluorescence polarization. Potency, µM, without a hit: max response, negative = inhibition, usual class: inhibitors. 2.8% of 360,000 active; also: series mostly up to about 57 µM; nearly all actives have a fitted effect of over 65% in size
TDP1 block: inhibitors of human tyrosyl-DNA phosphodiesterase TDP1; Q9NUW8; recombinant TDP1, AlphaScreen DNA substrate cleavage; Potency, µM (titrated, usually from 130 µM), for the others: at the top dose activity change, negative = inhibition, usual class: inhibitors; 0.28% of 350,000 active; also: nearly all actives have a fitted effect of over 40% in size
Target sequence (Q9NUW8 whole entry, looked up): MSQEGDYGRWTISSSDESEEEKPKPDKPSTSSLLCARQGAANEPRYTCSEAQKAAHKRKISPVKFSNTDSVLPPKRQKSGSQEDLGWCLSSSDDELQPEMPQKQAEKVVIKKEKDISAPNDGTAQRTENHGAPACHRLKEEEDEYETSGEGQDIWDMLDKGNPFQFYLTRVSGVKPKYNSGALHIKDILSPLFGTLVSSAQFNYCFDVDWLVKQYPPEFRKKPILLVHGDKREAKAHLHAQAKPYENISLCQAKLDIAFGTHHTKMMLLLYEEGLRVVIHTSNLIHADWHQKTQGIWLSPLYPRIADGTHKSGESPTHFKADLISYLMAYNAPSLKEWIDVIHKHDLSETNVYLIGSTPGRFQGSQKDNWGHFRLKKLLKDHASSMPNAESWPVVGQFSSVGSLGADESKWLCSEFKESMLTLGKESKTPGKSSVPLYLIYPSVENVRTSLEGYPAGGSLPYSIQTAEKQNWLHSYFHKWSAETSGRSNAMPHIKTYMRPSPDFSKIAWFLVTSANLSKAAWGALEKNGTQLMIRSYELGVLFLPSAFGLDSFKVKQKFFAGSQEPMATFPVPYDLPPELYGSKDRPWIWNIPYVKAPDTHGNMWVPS
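Recombinant E. coli-expressed Tdp1 (1 nM) preincubated with compound 15 min at RT, then 5'-biotin/3'-phosphotyrosine-FITC DNA substrate (15 nM) added for 5 min. AlphaScreen beads (10 ug/ml) added, 10 min RT; tyrosine-FITC cleavage read as signal loss.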
VDR inhibitor: inhibitors of human vitamin D receptor. P11473. VDR-SRC2-3 peptide fluorescence polarization, 2 h. Potency, µM, for inactives: max response, negative = inhibition, hits mostly inhibitors. 0.93% of 400,000 active. AID 504847
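Reagent solutions, kept cold and dark, are dispensed first; compounds are then pinned in at 23 nl, plates briefly spun, and incubated 2 h at ambient temperature. Inhibition of VDR–SRC2-3 peptide binding is read by fluorescence polarization.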
GCN5L2 inh: blocks human GCN5L2 histone acetyltransferase. Q92830. GCN5L2 HAT assay, ThioGlo1 CoA-SH fluorescence. Potency, µM (top dose mostly 58.9 µM), for the others: top-dose activity change, negative = inhibition, most hits filed as inhibitors. 0.21% of 390,000 active. AID 504327
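GCN5L2 (20 nM) in 50mM HEPES pH 7.5, 0.1mM EDTA, 0.01% Tween-20 preincubated 15 min with compounds at room temperature. Reaction started with H3(1-25) 75uM, acetyl-CoA 70uM, ThioGlo1 50uM; CoA-thiol fluorescence (Ex340/Em540) read at 0 and 20 min.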
TDP1 cell noCPT: qHTS for Inhibitors of human tyrosyl-DNA phosphodiesterase 1 (TDP1): qHTS in cells in absence of CPT; DT40 Tdp1-/- hTDP1 cells, no CPT, ATP luminescence, 48 h; Potency, µM (top dose mostly 46.2 µM), for inactives: at the highest dose activity change, negative = growth inhibition, actives largely listed as inhibitors; 15% of 420,000 active; also: nearly all actives have a fitted effect of over 55% in size
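Compound effects on proliferation are scored in DT40 Tdp1-/-;hTDP1 cells in the absence of CPT. ATP levels (CellTiter-Glo luminescence) are recorded after a ≥48 hr, 37 °C incubation.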
An asterisk follows results filed as active; u = inconclusive; x = no result shown; [ ] = another dose, or the depositor's remark. Calls follow the shape of the dose curve; as a rule, active = well fitted curve in the direction sought with a large enough effect; inconclusive = small, poorly fitted or top-dose-only effect, or another doubt; inactive = no such curve, though single readings can be large; an effect the other way counts as inactive or inconclusive. % is scaled to controls: 0 for no effect and ±100 for the full control effect; potency is read from the fitted curve at half-maximal effect.

SMILES | DT40 TDP1 CPT | PLK1 PBD block | TDP1 block | VDR inhibitor | GCN5L2 inh | TDP1 cell noCPT
CC[N+](=O)[O-] | x | x | 5% | x | x | x
C/C(=N\N1CCCCC1c1cccnc1)c1c(O)n(C2CCCCC2)c(=S)[nH]c1=O (stereo not given) | u | 32% | 3% | 6% | 1% | u
COc1cccc(Oc2c(C)oc3cc(OC(=O)N(C)C)ccc3c2=O)c1 | u | -7% | -12% | -3% | -2% | -15%
Cc1cccc2nc(-c3ccccc3)c(-c3ccc(CN4CCC(n5c(=O)[nH]c6ccccc65)CC4)cc3)nc12 | 9.2µM* | -8% | x | x | x | 13µM*
Cc1ccc(C=C2C(Cl)=C(Cl)C(Cl)=C2Cl)cc1 | 3.3µM* | 12µM* | x | u | -24% | 5.2µM*
CCOc1ccc2nc(N3CCC(C(=O)Nc4ccc(Br)cc4F)CC3)sc2c1 | 12µM* | x | -3% | -1% | 1% | 13µM*
COc1ccc(Cl)cc1NC(=O)CN1C(=O)CN=C(c2ccccc2)c2cc(Cl)ccc21 | u | x | 5% | -10% | -10% | 15µM*
CC(C)=CCC/C(C)=C/CNC(=O)C[C@H]1C[C@H](C(=O)N(C(C)C)C(C)C)[C@@]2(C)c3[nH]c4ccc(Cl)cc4c3CCN2C1=O | u | 1% | 0%[56.1 µM] | -12% | -2% | u
COC(=O)C1=C(c2ccc(Cl)c(C(F)(F)F)c2)C[C@@H]2CC[C@H]1N2C(=O)NCCO | -19% | 4% | 0% | -15% | -6% | -29%
COc1ccc(/C=C/C(=O)Nc2ccc(C)cc2)cc1 | -24% | x | -2%[12.3 µM] | 5% | 1% | u
O=C(Cc1ccccc1)Oc1cccc(-n2cnnn2)c1 | 4% | -19% | 5% | 1% | -2% | 0%
CCCCn1c(=O)c(C(=O)NCc2ccccc2)c(O)c2ccccc21 | u | -10% | x | 6% | -7% | 16µM*
C[C@@H]1O[C@@H](O[C@@H]2C=C3CC[C@@H]4[C@H](CC[C@]5(C)[C@@H](c6ccc(=O)oc6)CC[C@]45O)[C@@]3(C)CC2)[C@H](O)[C@H](O)[C@H]1O | 0.14µM* | x | x | x | x | 0.13µM*
CC(C)CCNC(=O)c1c(N)n(Cc2ccc3c(c2)OCO3)c2nc3ccccc3nc12 | u | 1% | 1% | 89µM* | -17% | u
COc1cc(N2CCOCC2)ccc1/C=C1\C(=O)NC(=O)N(Cc2cccs2)C1=O | 0% | u | -5% | -22% | -13% | -28%
CCCCC/C=C\C/C=C\C/C=C\C/C=C\CCCC(=O)NCCCC(=O)O | x | x | -4% | 28µM* | 14µM* | x
CCOC(=O)C1(CCOc2ccccc2)CCN(Cc2ccccc2OC)CC1 | 16µM* | -6% | x | -8% | -15% | 15µM*
COc1ccc(CCn2c(NN=C3CCCCC3)nc3c2c(=O)[nH]c(=O)n3C)cc1 | u | u | x | 5% | -6% | 16µM*
C=CCC1([C@H](C)CCC)C(=O)NC(=O)NC1=O | -20%[92.5 µM] | x | x | x | x | -26%[92.5 µM]
COc1ccc(OC)c(C2C(C#N)=C(N)Oc3c2c(C)nn3-c2ccc(C)cc2)c1 (stereo not given) | -40% | 30µM* | 8% | -17% | -3% | u
CC(=O)Nc1nnc(CCN(CCc2nnc(NC(C)=O)s2)[N+](=O)[O-])s1 | -6% | -1% | 3% | 8% | 0% | -17%
CCOP(=O)(/C(C#N)=C(\C)O)c1ccccc1 (stereo not given) | -21% | 21µM* | -3% | -14% | -6% | u
CCN(CC)CCO[C@H]1CC[C@@]2(C)C(=CC[C@@H]3[C@@H]2CC[C@]2(C)C(=O)CC[C@@H]32)C1 | 24µM* | x | x | x | x | 2.7µM*
O=P(O)(O)Cc1ccccc1OP(=O)(c1ccccc1)c1ccccc1 | u | -10% | 1% | 1% | -4% | u
c1cc2n(c1)-c1c(ccc3c1OCO3)CNC2c1ccc2c(c1)OCO2 (stereo not given) | u | -9% | 6% | 28% | 2% | 13µM*
SMILES | DT40 TDP1 CPT | PLK1 PBD block | TDP1 block | VDR inhibitor | GCN5L2 inh | TDP1 cell noCPT
CCN(c1ccc(C)cc1C)S(=O)(=O)c1nnc(NC(=O)c2ccco2)s1 | -44% | 27µM* | 5% | 12% | -3% | -25%
Cc1c(C(=O)OC2CCCCC2)[nH]c2c1C(=O)CC(c1ccccc1)C2 (stereo not given) | 4.6µM* | x | 0% | 5% | -9% | 2.1µM*
O=Cc1ccc2c(c1)OCO2 | x | x | 18% | x | x | x
COCc1c(C(=O)N2CCC(c3ccccc3)CC2)cnn1-c1nccc(-c2cc(C)sc2C)n1 | -11%[9.04 µM] | x | x | x | x | u
CC(C)(C)OC(=O)c1ncn2c1[C@@H]1CCCN1C(=O)c1c(Br)cccc1-2 | 6% | x | 9% | -10% | 42% | u
CC(C)C(OC(=O)c1ccco1)C(=O)NCc1ccco1 (stereo not given) | u | 27µM* | -1% | -28% | x | u
COC(=O)C(O)(c1ccc(N(C)C)cc1)C(F)(F)F (stereo not given) | 0% | -4% | 0% | -5% | -4% | 0%
O=S(=O)(Nc1c(O)ccc2ccccc12)c1ccc(F)cc1 | u | 11µM* | x | -12% | x | u
C#C[C@@]1(O)CCC2C3CCC4=C/C(=N/OCC(=O)NC(C(=O)O)C(C)O)CC[C@]4(C)C3CC[C@@]21C (stereo not given in full) | 4% | -2% | x | -8% | 4% | -13%
Cc1[nH]c2c(Cl)cccc2c(=O)c1CN1CCCCCC1 | u | -2% | x | 24% | -14% | -16%
C/C(=N\N1CCCCCC1)c1c(O)n(-c2ccc(C)cc2)c(=O)[nH]c1=O | 1% | -8% | -2% | -23% | -3% | -25%
CCN(CCCl)c1cc(CN(C)C)cc(NC(=O)c2ccc(C(=O)Nc3cc(CN(C)C)cc(N(CC)CCCl)c3)cc2)c1 | 0.18µM* | -3% | x | 29% | x | 0.18µM*
Oc1ccc(C2NCc3ccccc3-n3cccc32)cc1Cl (stereo not given) | u | -12% | 9% | -3% | -7% | u
COC(=O)C1=C(c2cc3ccccc3s2)C[C@@H]2CC[C@H]1N2C(=O)NCc1ccccc1 | u | -15% | x | -16% | x | u
COc1ccc(P2(=O)Nc3ccccc3N2)cc1 | 15µM* | -25% | -5% | -15% | -13% | u
